# Over roughly 110,000 compounds, “z-score” has its median near -0.1; the highest 2% begin near 2. The sample holds the highest values, similar compounds and a random draw of the others, so the mix is not that of the screen. Active and inactive are the calls of the source.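 Rule for the calls: active = z-score in the third read window above 3 or below -3; inactive = the rest.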
# Target: Metabotropic glutamate receptor 8 (Rattus norvegicus) (UniProt P70579)
# Assay: mGluR8 Gi/Go-coupled signaling modulation – cell-based, rat, thallium flux, HTS, primary screen (AID 488969)
# Conditions: HEK293 rat mGluR8, GIRK (G protein-gated inwardly rectifying potassium channel) thallium flux, FluoZin2; at 10 µM; stronger effect = higher value; submaximal glutamate (EC20) added with thallium
# Metabotropic glutamate receptor 8 (Rattus norvegicus), sequence (P70579 whole entry, looked up): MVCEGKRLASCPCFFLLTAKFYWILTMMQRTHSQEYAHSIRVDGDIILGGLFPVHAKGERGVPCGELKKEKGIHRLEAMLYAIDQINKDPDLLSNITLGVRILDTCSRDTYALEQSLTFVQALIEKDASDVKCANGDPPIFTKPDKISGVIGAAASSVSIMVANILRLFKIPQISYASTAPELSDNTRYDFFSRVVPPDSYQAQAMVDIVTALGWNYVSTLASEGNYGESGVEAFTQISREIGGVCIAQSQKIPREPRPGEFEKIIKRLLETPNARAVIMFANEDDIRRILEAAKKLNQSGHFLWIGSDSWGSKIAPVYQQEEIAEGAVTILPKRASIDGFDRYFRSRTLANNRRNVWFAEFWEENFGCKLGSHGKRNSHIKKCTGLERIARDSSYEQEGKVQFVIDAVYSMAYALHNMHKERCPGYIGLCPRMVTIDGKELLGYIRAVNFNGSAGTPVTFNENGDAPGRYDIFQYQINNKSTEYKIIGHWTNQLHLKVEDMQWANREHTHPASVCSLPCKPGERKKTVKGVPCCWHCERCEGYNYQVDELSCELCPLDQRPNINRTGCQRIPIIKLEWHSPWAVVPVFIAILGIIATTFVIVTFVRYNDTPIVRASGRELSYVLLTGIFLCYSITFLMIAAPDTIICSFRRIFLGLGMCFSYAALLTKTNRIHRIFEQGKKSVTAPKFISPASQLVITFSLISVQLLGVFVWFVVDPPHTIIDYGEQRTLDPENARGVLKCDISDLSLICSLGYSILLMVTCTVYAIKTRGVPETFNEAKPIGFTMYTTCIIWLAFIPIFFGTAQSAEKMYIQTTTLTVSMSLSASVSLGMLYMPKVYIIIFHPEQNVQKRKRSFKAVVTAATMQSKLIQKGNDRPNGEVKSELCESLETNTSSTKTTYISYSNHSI
row,Compound,z-score
1,O=C(Nc1ccc2c(c1)oc1ccccc12)c1ccc2c(c1)OCO2,0.81
2,CC1(C)CC(=O)c2cc(C(=O)NCc3ccco3)c(=O)n(-c3ccc(Cl)cc3)c2C1,-0.635
3,CCN(CC)S(=O)(=O)c1cc(C(=O)OCC(=O)NC2CCCc3ccccc32)ccc1C (stereo not given),-0.154
4,Cc1ccsc1/C=N/NC(=O)C1CC(=O)N(c2ccccc2)C1 (stereo not given),0.243
5,CCCN(CCC)CCNC(=O)C(NS(=O)(=O)c1ccc2c(c1)CCC(=O)N2)c1ccccc1 (stereo not given),10 (active)
6,Cc1ccccc1C(=O)Oc1cccc(Nc2ncnc3ccccc23)c1,-1.4
7,CCN1CCN(C(=O)CN2C(=O)c3cccc4cccc2c34)CC1,-0.191
8,O=c1[nH]c2ccccc2n1C1CCCCC1,-1.04
9,Cc1c(NC(=O)C(C)OC(=O)c2sc3ccccc3c2Cl)c(=O)n(-c2ccccc2)n1C (stereo not given),-0.273
10,CCOC(=O)c1ccc(NC(=O)c2cc(OC)c(OC)c(OC)c2Br)cc1,0.551
11,CCc1cc(-c2n[nH]c(=S)n2-c2cccc(C)c2)cs1,0.65
12,O=C(Nc1ccc(Cn2cccn2)cc1)c1ccc(COc2ccccc2Br)cc1,-0.0941
13,CCOC(=O)N1CCC(N2C(=O)c3ccccc3C2Nc2ccc(C)cc2)CC1 (stereo not given),-0.488
14,CCc1nc(SCC(=O)Nc2c(C)nn(C)c2C)c2cnn(-c3ccccc3)c2n1,-0.873
15,Cc1ccc(Cn2ncc3c(NCCCN4CCOCC4)ncnc32)cc1,-0.227
16,COc1cccc(/C=N/NC(=O)C(=O)N2CCCC2)c1OC,-0.494
17,CC(C)(C)NC(=O)CSc1nccn1Cc1ccccc1,0.488
18,O=C(NC(=S)N1CCN(c2c(Cl)cccc2[N+](=O)[O-])CC1)c1cccs1,-4.63 (active)
19,O=c1cc(NS(=O)(=O)c2ccccc2)nc(SCc2ccc(Cl)cc2)[nH]1,0.485
20,CCCCn1c(SCc2nc(N)nc(Nc3ccccc3C)n2)nc2ccccc2c1=O,3.44 (active)
21,CCCCOc1ccc(-c2cc(C(=O)NNC(=S)NCC)c3ccccc3n2)cc1,-0.155
22,CCCC(=O)NC(=S)NNC(=O)c1ccc([N+](=O)[O-])cc1,-0.394
23,CC12C(=O)N(c3cccc4cccnc34)C(=O)C1C1C=CC2C1 (stereo not given),0.818
24,CC(=O)Nc1nnc(C)s1,3.66 (active)
25,CCOC(=O)c1ccccc1NC(=O)c1cn(-c2ccc(OC)cc2)c(=O)c2ccccc12,-0.291
26,CC1=C(C(=O)OCC2CCCO2)C(c2ccc(C)o2)C2=C(CC(c3ccc(F)cc3)CC2=O)N1 (stereo not given),-3.31 (active)
27,O=C(Cn1cncc1-c1ccc([N+](=O)[O-])cc1)Nc1cccc2ccccc12,-0.199

row,Compound,z-score
1,O=C(NC(=S)Nc1ccccc1N1CCCC1)c1ccccc1[N+](=O)[O-],7.29 (active)
2,COc1ccc(C(=O)N/N=C/c2ccc3cccc(OCc4ccccc4)c3n2)cc1,3.81 (active)
3,Cc1nnc(SCC(=O)N2CCCc3ccccc32)[nH]c1=O,-0.411
4,CC1=C/C(=N\NC(=O)c2ccccc2)CC1,-0.0871
5,COc1cc(C(=S)N2CCC(C(N)=O)CC2)ccc1O,-0.479
6,COc1ccc(-c2nc3c(c(=O)n(C)c(=O)n3C)n2CC2CC(c3ccccc3)=NO2)cc1OC (stereo not given),2.08
7,COc1cc(CNc2ccc(N3CCCC3)cc2)ccc1OCc1ccccc1,3.82 (active)
8,COc1ccsc1C(=O)N1CCN(Cc2ccc3c(c2)OCO3)CC1,-0.0804
9,CCOC(=O)c1cn2nc(-c3ccc(OCC)cc3)cc2nc1C1CCN(C(=O)OC(C)(C)C)CC1,-0.13
10,C/C(=N\NC(=O)CNc1cccc(C)c1)c1ccc(Br)s1,0.0989
11,CCC(=O)NC(=S)Nc1ccc(NC(=O)COc2ccccc2)cc1,0.0565
12,O=C(CC(=O)Nc1ccccn1)Nc1ccccn1,4.08 (active)
13,O=c1[nH]cnc2c1nc(SCc1ccccc1)n2C1OC(CO)C(O)C1O (stereo not given),1.45
14,O=C(O)c1ccc(NC(=S)NC2CCCCC2)cc1,0.13
15,O=C(NCc1ccccn1)c1cc(-c2ccc(-c3ccccc3)cc2)nc2ccccc12,-0.368
16,Cc1ccc(S(=O)(=O)N(C)CC(=O)O/N=C(\N)c2ccc([N+](=O)[O-])cc2)cc1,-0.621
17,Cc1ccccc1NC(=O)C1CCCN1S(=O)(=O)c1cccc2cccnc12 (stereo not given),-0.0844
18,Nc1ccc(-n2cnc3cc([N+](=O)[O-])ccc32)cc1,-0.118
19,O=C(NC1(C(F)(F)F)NC(=O)N(C2CCCC2)C1=O)C1CC1 (stereo not given),-0.129
20,Cc1nc2sccc2c(=O)n1-c1cccc(Cl)c1,-0.144
21,Clc1ccccc1CSc1nc2ccncc2[nH]1,0.533
22,S=C(Nc1cccc(Cl)c1Cl)Nn1cnnc1,-0.236
23,Cc1ccccc1C(=O)NC(=S)Nc1ccc(Cc2ccncc2)cc1,-0.501
24,COc1ccc(NC(=S)N2CCN(C/C=C/c3ccccc3)CC2)cc1,-0.821
25,C=C1C2(C(=O)Nc3ccc(SC(F)F)cc3)CCC(C2)C1(C)C (stereo not given),0.546
26,COC(=O)N/N=C1\CCCc2ccccc21,-0.137
27,O=C(NCc1ccco1)c1cc(-c2ccc3c(c2)OCO3)on1,-0.862

row,Compound,z-score
1,CCN1CCCC1CNC(=O)C(=O)Nc1cccc(OC)c1 (stereo not given),2.04
2,O=C(CSc1nnc2n1CCCN2C(=S)Nc1ccc(Cl)cc1)c1ccccc1,-0.14
3,Cc1cccc(N=Cc2cc3c(cc2[N+](=O)[O-])OCO3)c1,-0.0653
4,CCN(CC)S(=O)(=O)c1ccc(N2CCCCC2)c(NC(=O)/C(C#N)=C/c2ccc(OC)cc2)c1,-0.0436
5,CC(C)OC(=O)c1c(N)sc2c1CCCC2,2.03
6,O=C1c2cccc3cc(Br)cc(c23)C(=O)N1Nc1ccc(Br)cc1,-0.252
7,O=C(Nc1nc2c(s1)CCCC2)c1cccs1,0.315
8,N=c1c2c3c(sc2ncn1CCCO)CCCC3,-0.123
9,c1csc(Cn2c(-c3cccs3)nc3ccccc32)c1,-1.65
10,CC1(C)Cc2cccc(OCC(=O)Nc3cccnc3)c2O1,0.958
11,OCCCc1nc2n(n1)C(c1ccccc1)C=C(c1ccc(F)cc1)N2 (stereo not given),-1.33
12,CC(C)NC(=S)Nc1cccc2cnccc12,-0.271
13,CCOc1ccc(-n2c(SCc3nc(-c4ccc(C)cc4)no3)nnc2-c2ccncc2)cc1,-0.127
14,COc1ccc(-c2nc3c(c(=O)c4ccccc4n3C)c(=O)n2Cc2ccccc2)cc1,-0.433
15,COC(=O)c1cccc(NC(=S)Nc2cccc(Cl)c2C)c1,0.445
16,COc1cccc(-c2nc(=S)c3c(n2Cc2ccco2)CCCC3)c1,0.708
17,COc1ccc(C(CC(=O)O)NC(=O)c2ccccc2)cc1OC (stereo not given),-0.105
18,CC12CCC(C(=O)N(CC(O)CN3CCCCCC3)C1=O)C2(C)C (stereo not given),0.13
19,S=c1[nH]nc(-c2ccco2)n1/N=C/c1cccc(Cl)c1Cl,5.73 (active)
20,Clc1ccc(C2=Nn3c(nnc3-c3cccs3)SC2)cc1,-0.153
21,Oc1c(Cl)cc(Cl)c2c1NCCC2,5.54 (active)
22,CCOC(=O)/C(C#N)=C/C1=C(N2CCCC2)CC(C)(C)OC1,2.75
23,CCOC(=O)COc1ccc(S(=O)(=O)Nc2cccc(SC)c2)cc1,-0.28
24,Cc1nn(CC(=O)Nc2ccc(Cl)c(S(=O)(=O)N(C)C)c2)c(C)c1[N+](=O)[O-],4.55 (active)
25,Clc1ccc(-c2nnc3n2CCCS3)cc1,0.105
26,CCCN1C(=O)/C(=C/c2ccco2)SC1=Nc1ccc(OC)cc1,-0.105
27,COc1ccc(CCNC(=O)C2CC(=O)N(c3ccccc3)C2)cc1OC (stereo not given),0.172

row,Compound,z-score
1,CC(C)(C)c1ccc(OCC(=O)NNC(=O)CCc2ccccc2)cc1,0.639
2,CCOc1ccc(NC(=O)c2ccco2)cc1,-0.0362
3,Cn1c(C(=O)NCCCN2CCCC2=O)cc2c(=O)n(C)c3ccccc3c21,-0.963
4,Cc1ccc(Cn2c(SCC(C)C)nc3c2c(=O)n(C)c(=O)n3C)cc1,-0.493
5,CC(=O)c1ccc(N2CCN(C(=O)c3ccco3)CC2)c(F)c1,-0.0315
6,Cc1csc(NC(=O)C2CCCN(S(=O)(=O)c3cnc[nH]3)C2)n1 (stereo not given),0.36
7,Cc1cc(C)c2[nH]c(=O)c(=O)[nH]c2c1,-0.178
8,COc1ccc(-c2nnc(-c3cccs3)o2)cc1OC,-0.0864
9,COc1ccc(COC(=O)Nc2cc3c(C(F)(F)F)nn(C)c3s2)cc1,-0.456
10,CN1/C(=C\C(=S)NC(=O)c2ccccc2Cl)C(C)(C)c2ccccc21,0.0507
11,CC1(C)Cc2ccccc2-c2nnc(-c3cccnc3)n21,0.241
12,O=C1c2ccccc2NC(c2ccco2)N1O (stereo not given),-0.422
13,Cc1ccc(OCC(=O)NNC(=O)C(=O)NC(C)(C)C)cc1,2.61
14,COc1ccc2nc(N)sc2c1,0.0701
15,CC1CCN(C(=O)CSc2nc3ccccc3c(=O)n2Cc2ccc3c(c2)OCO3)CC1,2.16
16,CC(=O)Nc1cccc(Oc2cc(C#N)c(C#N)cc2N2CCCCCC2)c1,2.07
17,CNC(=O)CCCc1nc(-c2ccccc2Cl)no1,0.0193
18,O=C(Nc1ccccc1)c1ccc(S(=O)(=O)N2CCCCC2)cc1,-0.0563
19,Cc1ccc(C(=O)Nc2nc(=O)n(C(=O)C3CC3)s2)cc1,-0.185
20,O=C(CNC(=S)NC(=O)c1ccco1)c1ccccc1,6.42 (active)
21,Cc1ccc(-c2noc(CCC(=O)NCCN3CCOCC3)n2)cc1,-0.472
22,Cc1ccc2[nH]c(=O)c(CN(Cc3cccs3)S(=O)(=O)c3ccc4c(c3)OCCO4)cc2c1,0.0485
23,COc1ccc(OC)c(C(=O)COC(=O)C2CC3CCCC(C2)C3=O)c1 (stereo not given),1.3
24,O=C(c1sc2cc(F)ccc2c1Cl)N1CCN(c2cccc(Cl)c2)CC1,-0.403
